SW480 rereplic: inducers of DNA re-replication in SW480 colon cancer cells. hit rate 1.8% among 340,000. Potency, µM (titrated, usually from 46.1 µM), inactives show at the top dose re-replication activation, most hits filed as activators. AID 624297. SW480 DNA re-replication, Hoechst DNA content imaging, 48 h; also: % of control where 0% means no effect; nearly all actives have a fitted effect of over 55% in size
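Per well, 250 cells were exposed to pinned compound for 48 hr. Nuclear DNA was visualised with Hoechst (40 min, 37 C) and total object intensity recorded by fluorescence scanning.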
MCF10A rereplic: induces DNA re-replication in MCF 10a normal breast cells; hit rate 2.9% among 350,000; AID 624296; Potency, µM (top dose mostly 46.1 µM), for the others: at the top dose activity, positive = re-replication, most hits filed as activators; MCF 10A DNA re-replication, Hoechst nuclear intensity, 48 h; also: % of control where 0% means no effect; nearly all actives have a fitted effect of over 50% in size
KB-V1 cytotox: KB-V1 MDR subline cytotoxicity; Potency, µM (doses to about 46.1 µM), actives largely listed as cytotoxic; AID 1347076; KB-V1 MDR cells viability, CellTiter-Glo, 72 h; hit rate 3.4% among 400,000; also: % is scaled to controls: 0 for no effect and ±100 for the full control effect; nearly all actives have a fitted effect of over 60% in size
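Potencies derive from concentration-effect curves fitted to normalized luminescence (CellTiter-Glo) of KB-V1 cells treated for 72 h at 37 degrees C in phenol-red-free DMEM containing 10% FBS.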
KB-3-1 cytotox: kills parental KB-3-1 adenocarcinoma cells. KB-3-1 viability, CellTiter-Glo ATP luminescence, 72 h. Potency, µM (doses to about 46.1 µM), most hits filed as cytotoxic. hit rate 1.4% among 400,000; also: % is scaled to controls: 0 for no effect and ±100 for the full control effect; nearly all actives have a fitted effect of over 60% in size
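Using CellTiter-Glo luminescence, growth of non-resistant KB-3-1 adenocarcinoma cells is assessed 72 h after pin-tool compound addition at 37 °C. Normalized responses across the concentration series yield fitted curves.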
PINK1 expr mod: modulators of PINK1 expression; PINK1 immunofluorescence, high-content cytometry, 24 h; Potency, µM (titrated, usually from 76.6 µM), without a hit: top-dose activation (PINK1 increase), actives largely listed as activators; hit rate 0.2% among 410,000; AID 624263; active = well fitted activation curve with a large enough effect; inconclusive = small, poorly fitted or top-dose-only effect; cell line not stated here; also: % of control where 0% means no effect; nearly all actives have a fitted effect of over 65% in size
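Fluorescence from anti-PINK1 antibody, together with nuclear and cell stains, was scanned on a laser-scanning cytometer. Before staining, stable-line cells were incubated 24 hours with compounds at 5 concentrations; primary antibody 12 h at 10 degrees C.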
Starred values were filed as active, the others as inactive; [ ] = dose if it differs, or a comment. Hits are enriched below; roughly 6.7% of the tested compounds scored in any of these assays. Unless noted, calls follow the shape of the dose curve; as a rule, active = well fitted curve in the direction sought with a large enough effect; inconclusive = small, poorly fitted or top-dose-only effect, or another doubt; inactive = no such curve, though single readings can be large; an effect the other way counts as inactive or inconclusive. Potency is read from the fitted curve at half-maximal effect.

What do the screens show for `NC(N)=NS(=O)(=O)c1ccc(N/C=C/C(=O)c2ccc(Cl)c(Cl)c2)cc1`?
SW480 rereplic: 15µM*; MCF10A rereplic: inconclusive; KB-V1 cytotox: inactive; KB-3-1 cytotox: inactive; PINK1 expr mod: 0%

Results for Cc1cc(C(=O)Nc2sc3c(c2C#N)CCCC3)no1 ?
SW480 rereplic: 12µM*; MCF10A rereplic: inconclusive; KB-V1 cytotox: inconclusive; KB-3-1 cytotox: inconclusive; PINK1 expr mod: inconclusive

What do the screens show for `O=S(=O)(c1ccc2c(c1)nc(COc1ccc(Cl)cc1)n2CC1CCCO1)N1CCOCC1` (stereo not drawn)?
SW480 rereplic: 8%; MCF10A rereplic: 10%; KB-V1 cytotox: 23µM*; KB-3-1 cytotox: inactive; PINK1 expr mod: 0%

How did Cc1ccc(C(C[N+](=O)[O-])Sc2ccc(N)cc2)cc1 (stereo not drawn) do in these assays?
SW480 rereplic: inconclusive; MCF10A rereplic: 7.3µM*; KB-V1 cytotox: inconclusive; KB-3-1 cytotox: inactive; PINK1 expr mod: -2%

What do the screens show for `CS(=O)(=O)c1sc2nc(-c3cccs3)cc(-c3ccccc3)c2c1N`?
SW480 rereplic: inconclusive; MCF10A rereplic: 18µM*; KB-V1 cytotox: inactive; KB-3-1 cytotox: inactive; PINK1 expr mod: -2%

Results for COc1ccc(-c2csc(N(CCCN(C)C)C(=O)c3cccs3)n2)cc1 ?
SW480 rereplic: 16%; MCF10A rereplic: 14%; KB-V1 cytotox: 7.3µM*; KB-3-1 cytotox: inactive; PINK1 expr mod: -8%[38.3 µM]

Results for O=C(NCc1cccnc1)C(=O)NCC(c1ccco1)N1CCOCC1 (stereo not drawn) ?
SW480 rereplic: 13%; MCF10A rereplic: 9%; KB-V1 cytotox: inactive; KB-3-1 cytotox: inactive; PINK1 expr mod: 0%

Results for CN(Cc1ccccc1)S(=O)(=O)c1ccc(NC(=S)NC(=O)C2CCCC2)cc1 ?
SW480 rereplic: 3.3µM*; MCF10A rereplic: 15µM*; KB-V1 cytotox: 4.1µM*; KB-3-1 cytotox: 6.5µM*; PINK1 expr mod: -2%[38.3 µM]

How did O=C1c2cccc3cc([N+](=O)[O-])cc(c23)C(=O)N1c1nncs1 do in these assays?
SW480 rereplic: -5%; MCF10A rereplic: 6%; KB-V1 cytotox: inactive; KB-3-1 cytotox: inactive; PINK1 expr mod: 4%

Results for CCOC(=O)CNC(=O)Nc1cc(C(=O)NCc2ccc(C(C)C)cc2)ccc1N1CCCC1 ?
KB-V1 cytotox: inactive; KB-3-1 cytotox: inactive; PINK1 expr mod: -1%

What do the screens show for `CCOC(=O)c1cnc2c(OC)cccc2c1N1CCN(c2ccccn2)CC1`?
SW480 rereplic: -6%; MCF10A rereplic: inconclusive; KB-V1 cytotox: 8.2µM*; KB-3-1 cytotox: inactive; PINK1 expr mod: 0%

How did O=C(c1ccc(-n2c(SCc3cccc(F)c3)nc3ccccc3c2=O)cc1)N1CCOCC1 do in these assays?
SW480 rereplic: 1%; MCF10A rereplic: 16%; KB-V1 cytotox: inconclusive; KB-3-1 cytotox: inconclusive; PINK1 expr mod: 0%

What do the screens show for `O=C(Cn1c(SCC(=O)Nc2ccc(F)cc2)nc2ccccc21)NCc1ccc(Cl)cc1`?
KB-V1 cytotox: inactive; KB-3-1 cytotox: inactive; PINK1 expr mod: 6%

How did NC(N)=N/N=C/c1ccc(Cl)c(Cl)c1 do in these assays?
SW480 rereplic: inconclusive; MCF10A rereplic: inconclusive; KB-V1 cytotox: 21µM*; KB-3-1 cytotox: 16µM*; PINK1 expr mod: -2%

Results for CC(=O)N(C(C)=O)c1ncc2c([nH]c3ccccc32)c1C#N ?
SW480 rereplic: -1%; MCF10A rereplic: -1%; KB-V1 cytotox: 6.5µM*; KB-3-1 cytotox: inactive; PINK1 expr mod: -2%[38.3 µM]

What do the screens show for `c1ccc(Nc2nc(N3CCCCC3)nc(N3CCNCC3)n2)cc1`?
SW480 rereplic: -3%; MCF10A rereplic: -2%; KB-V1 cytotox: 21µM*; KB-3-1 cytotox: inactive; PINK1 expr mod: 8%[38.3 µM]

Results for CCC1CCCCN1CCCNC(=O)c1ccc2c(c1)N(Cc1cccc(Cl)c1)C(=O)c1ccccc1S2(=O)=O (stereo not drawn) ?
PINK1 expr mod: 0%

Screening data: PubChem, National Center for Advancing Translational Sciences (NCATS)
